Bioassay records: PubChem BioAssay, National Center for Advancing Translational Sciences (NCATS)
Only a selection was taken, and hits are over-represented in it overall.
NS1 function inh: blocks influenza NS1 protein function. 0.4% of 270,000 active. AID 2326. Potency, µM (top dose mostly 46.1 µM), for inactives: top-dose activity, positive = more growth; calls by dose curve; further: actives are rising curves; nearly all actives have a fitted effect of over 50% in size
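A cell-based growth assay was used: compounds that relieve NS1-induced slow growth of budding yeast raise OD600. Assay medium was yeast nitrogen base with ammonium sulphate and -URA supplement, pH 6.0, with 2% galactose.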
Cruzain noTriton: cruzain (T. cruzi) inhibition without detergent. P25779. purified cruzain, Z-FR-AMC fluorescence, no detergent. Potency, µM, without a hit: max response, negative = inhibition, hits mostly inhibitors. 2.3% of 200,000 active;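 further: plate controls were enzyme without inhibitor for no effect and buffer without enzyme for full effect; nearly all actives have a fitted effect of over 40% in size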
Target sequence (P25779 123-467 limits assumed): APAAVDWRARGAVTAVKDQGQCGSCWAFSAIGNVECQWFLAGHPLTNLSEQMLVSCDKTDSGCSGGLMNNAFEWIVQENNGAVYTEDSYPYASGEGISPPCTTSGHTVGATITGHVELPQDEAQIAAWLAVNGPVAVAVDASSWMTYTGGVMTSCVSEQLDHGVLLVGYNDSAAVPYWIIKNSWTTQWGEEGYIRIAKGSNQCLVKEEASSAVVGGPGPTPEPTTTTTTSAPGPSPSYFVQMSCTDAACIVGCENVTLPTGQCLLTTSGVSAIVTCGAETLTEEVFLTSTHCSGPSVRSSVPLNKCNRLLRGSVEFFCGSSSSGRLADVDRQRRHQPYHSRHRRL
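Detergent-free condition (0.00005% Triton X-100) in acetate buffer pH 5.5 with DTT. 1.5 nM enzyme and compound were pre-mixed 15 min, then 2 uM Z-FR-AMC substrate added; reaction progress from fluorescence change between first and third reads (60 s).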
Cruzain Triton: inhibitors of Trypanosoma cruzi cruzain with detergent; 0.43% of 200,000 active; P25779; purified cruzain, Z-FR-AMC fluorescence, 0.01% Triton; Potency, µM, for inactives: max response, negative = inhibition, most hits filed as inhibitors;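 further: plate controls were neutral wells for no effect and buffer without enzyme for full effect; nearly all actives have a fitted effect of over 40% in size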
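Detergent-containing arm of a paired screen for aggregation-based inhibition: 0.01% Triton X-100 present. Cruzain at 1.5 nM cleaved 2 uM Z-FR-AMC at pH 5.5 with 5 mM DTT; AMC fluorescence gain over 60 s measured activity.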
An asterisk follows results filed as active; ? = inconclusive; · = no result shown; ! = not active in a repeat. Unless noted, the call rests on the fitted dose curve; in most records, active means well fitted curve in the direction sought with a large enough effect; inconclusive means small, poorly fitted or top-dose-only effect, or another doubt; inactive means no such curve, though single readings can be large; an effect the other way counts as inactive or inconclusive. Potency means the concentration at half of the fitted maximal effect.

SMILES | NS1 function inh | Cruzain noTriton | Cruzain Triton
Cc1nn(-c2ccccc2)c2sc(C(=O)O)cc12 | -79% | -12% | 3%
CCn1c(SCC(=O)Nc2cccc(OC)c2)nc2ccccc2c1=O | -10% | · | ·
CCc1ccc(NC(=O)CCc2c(C)n(C)c3cc(-c4ccccc4C)nn3c2=O)cc1 | · | 6% | 1%
O=C(Cc1ccccc1)NCC(=O)OCC(=O)c1cccc([N+](=O)[O-])c1 | 7% | -22% | -27%
Cc1ccc(-c2[nH]c3ccccc3c2SCCNC(=O)c2cc3ccccc3oc2=O)cc1 | ? | ? | -2%
COc1cc(OC)cc(-c2nc3ccccc3c(=O)n2OC(=O)c2ccccc2C)c1 | -1% | -4% | -5%
CC1=CC2C(C)(C)CC(=O)C[C@]2(C)CC1COc1ccc2c(c1)CC(=O)C=C2 (stereo partly drawn) | · | -13% | -8%
CCc1ccccc1Nc1nn2c(=O)c3ccc(C(=O)NCc4ccccn4)cc3nc2s1 | 3% | · | ·
C#CCn1c(=NC(=O)c2ccc(S(=O)(=O)N3CCc4ccccc4C3)cc2)sc2cc(S(N)(=O)=O)ccc21 | ? | 10µM* | -22%
COc1ccc2cc(C#N)c(SCC(=O)NNC(=O)Cc3ccccc3)nc2c1 | 6% | 13µM* | 4%
COc1ccc(-n2c(SCC(=O)N3CCCC3)nc3ccccc3c2=O)cc1 | -1% | · | ·
CCOc1ccccc1NC(=S)NC(=O)CCCOc1ccc(Cl)cc1Cl | -3% | 20µM* | -2%
Nc1nnc(SCC(=O)c2ccc3ccccc3c2)s1 | 21% | 32µM* | -5%
Cc1nc(SCc2ccc(F)cc2)c2oc3ccccc3c2n1 | 3% | · | ·
NC(=S)N/N=C\c1ccccc1OCc1ccccc1 | 10% | 1.3µM* | 3.2µM*
CC(=O)c1cccc(NC(=O)c2c(C)nn(-c3ccc(F)cc3)c2-n2cccc2)c1 | · | 5% | -4%
Cc1cc(C)cc(Nc2cc(=O)n(C3CCCCC3)c(=O)[nH]2)c1 | 7% | -17% | 2%
CC1CCCN(S(=O)(=O)c2ccc(N3CCCCS3(=O)=O)cc2)C1 (stereo not drawn) | · | -5% | 1%
Cc1cc(NC(=O)CSc2nc3ccccc3c(=O)n2-c2ccccc2)no1 | -3% | -11% | 11%
CC(=O)Nc1ccc(S(=O)(=O)NCCc2cn3ccsc3n2)cc1 | · | 2% | 2%
O=c1c(-c2ccc(F)cc2)nc2cncnc2n1Cc1ccc(F)cc1 | · | -3% | 1%
CC1=C(C(=O)Nc2ccc(Cl)cc2)C(c2ccccc2)n2ncc(C(=O)Nc3ccccc3)c2N1 (stereo not drawn) | · | ? | -10%
Nc1ccc2cc3ccccc3cc2c1 | · | 13µM* | 0%
CCOC(=O)COc1ccc2nsnc2c1Cl | ? | -4% | -1%
Cc1ccc(-c2nc(CS(=O)CC(=O)N3CCN(c4ccc(F)cc4)CC3)c(C)o2)cc1 (stereo not drawn) | 17% | ? | -10%
SMILES | NS1 function inh | Cruzain noTriton | Cruzain Triton
CCOC(=O)c1c(NC(=O)COc2ccccc2Br)sc2c1CCCCC2 | · | 2% | -6%
CCCC(=O)NCC1(N(C)C)CCCCC1 | · | -5% | 1%
COc1cccc(CNC(=O)c2ccc3nc(N4CCCCC4)sc3c2)c1OC | · | 13% | -7%
N#Cc1ccc(-c2ccccc2)nc1SCC(=O)c1cc2ccccc2oc1=O | 16% | 20µM* | -5%
CSc1nnc2[nH]c(=O)cc(C)n12 | · | -3% | -1%
Cc1ccccc1C(=O)OCc1cc(=O)n2nc(C(C)C)sc2n1 | · | 2% | -3%
CN(C)c1ccc(-c2ccc3ncnc(N(C)Cc4ccco4)c3c2)cc1 | · | -6% | 2%
COc1ccc(NC(=O)C(NC(=O)/C=C\c2ccc3c(c2)OCO3)c2ccccc2)cc1 (stereo not drawn) | · | 10% | -1%
CCN(CC)CCn1c2c(c(SCC(=O)Nc3cccc(C(F)(F)F)c3)nc1=O)CCC2 | · | 3% | 1%
c1ccc2c([C@@H]3CCN(CCN4CCOCC4)C3)c[nH]c2c1 | 2% | 3% | 0%
COC(=O)c1ccc2c(=O)n(Cc3ccco3)c(SCC(=O)Nc3ccc(C)c(Cl)c3)nc2c1 | -2% | 6.3µM* | 7%
COc1ccc(-c2noc(-c3ccc(NC4CCCCC4)c([N+](=O)[O-])c3)n2)cc1 | · | 2% | -1%
CCn1c(SCC(=O)N2c3ccccc3Sc3ccccc32)nc2c1c(=O)n(C)c(=O)n2C | -37% | ? | -1%
COn1c2c(c3c4no[n+]([O-])c4ccc31)CCCC2 | -3% | 20µM* | 1%
CC(C)Cn1nnnc1S(=O)(=O)CCc1ccccc1 | · | 3% | 4%
O=C(N/N=C\c1ccc(CNS(=O)(=O)c2ccccc2)o1)C(=O)Nc1ccc(F)cc1 | 2% | ? | 1%
Cc1cccc(C2=NN(c3ccccc3)[C@@H](C(=O)N3CCOC3=O)[C@@H]2c2ccc([N+](=O)[O-])cc2)c1 | · | ? | 3%
Cc1ccc(C(=O)N2CCc3cc(CNC(=O)CSc4ccccc4)ccc32)cc1 | · | -13% | -3%
COc1cccc(CNC(=O)C(=O)NCC(c2ccco2)S(=O)(=O)c2cccs2)c1 (stereo not drawn) | · | -4% | -2%
COc1ccc(-c2noc(CSc3nc4sc(C)c(C)c4c(=O)n3-c3ccccc3)n2)cc1 | 6% | 7.9µM* | -3%
Nc1ccc(N=Nc2ccccc2)c(N)n1 | -11% | 20µM*! | -3%
NC(=O)CC[C@H](NC(=O)c1ccc(F)cc1)C(=O)OCC(=O)Nc1c(F)c(F)c(F)c(F)c1F | 12% | 13µM* | 28µM*
CCCOC(=O)c1c(NC(=O)C2c3ccccc3Oc3ccccc32)sc2c1CCC(C)C2 (stereo not drawn) | · | 20µM* | -2%
N=C1S/C(=C\c2ccccc2)C(=O)N1c1ccc(F)cc1 | -5% | 25µM* | 3%
Cc1cc([N+](=O)[O-])cc(C)c1OCC(=O)N/N=C/c1ccc(OC(=O)c2ccccc2Br)cc1 | 10% | 10µM* | -4%
SMILES | NS1 function inh | Cruzain noTriton | Cruzain Triton
O=[N+]([O-])c1cc(S(=O)(=O)c2ccc(N3CCCCC3)c([N+](=O)[O-])c2)ccc1N1CCCCC1 | 11% | 7.9µM* | -8%
COc1cc(/C=C/C(=O)N2CCCCC2=O)cc(OC)c1OC | · | 7% | -2%
COc1ccccc1NS(=O)(=O)c1cc([N+](=O)[O-])ccc1N/N=C/c1sc(N2CCOCC2)nc1-c1ccccc1 | 7% | 6.3µM* | -2%
COc1cc(/C=C2\C(C)=C(C#N)c3nc(N)c(C#N)c(C)c32)ccc1OCC(=O)O | 10% | · | ·
CC(=O)Nc1c(C)nn(-c2ccccc2)c1N1CCC(C(=O)NCc2cccc(Cl)c2)CC1 | · | ? | -14%
COC(=O)C/C=C1\c2ccc3c(c2[C@@H](OC)[C@@H]1C)OCO3 | · | -4% | 2%
O=C(CCCOc1ccc(Cl)cc1Cl)Nc1ccccc1C(=O)O | -2% | · | ·
Oc1csc(Cc2nc(-c3ccc4ccccc4c3)cs2)n1 | -3% | ? | -4%
Nc1nc(NCC2CCC(CNS(=O)(=O)c3cccc4ccccc34)CC2)nc2ccccc12 (stereo not drawn) | · | ? | -7%
O=C(CSc1ncc(S(=O)(=O)c2ccc(Cl)cc2)c(=O)[nH]1)Nc1cccc(C(F)(F)F)c1 | · | 21% | ?
Cc1c(Br)c([N+](=O)[O-])nn1CC(=O)Nc1sc2c(c1C(=O)OC(C)C)CCCC2 | -1% | 13µM* | 2%
COc1cccc(C2c3c(-c4ccccc4O)n[nH]c3C(=O)N2CCc2ccc(OC)c(OC)c2)c1 (stereo not drawn) | · | 2% | -10%
C=CC(C1=CC(=O)C(OC)=CC1=O)c1ccc(O)cc1 (stereo not drawn) | · | -6% | -2%
Cc1ccc(Cl)cc1Nc1nc(-c2sc(NC(=O)c3ccccc3)nc2C)cs1 | 21% | 6.3µM* | 4%
